According to PubChem BioAssay AID1159580 (chemical genetic matrix, 2015):
Hit rate of the full screen: of about 5,500 compounds, about 2,000 (36%) were called active. Inconclusive results (about 18%) are left out. Rule as the data show it: active = normalized growth mostly below about 0.91 (no sharp cut-off); inconclusive = no clear call, values can overlap the other calls; inactive = mostly above about 0.92. The list shows a part of the results.

Experiment: chemical genetic growth profiling, strain panel (AID 1159580);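 also: tested at 20 µM; growth read once vehicle control cultures reached saturation at 30 °C; 1 = growth at the plate median or of vehicle wells; lower values mean less growth of the strain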
Conditions: growth OD

Measured: normalized growth

COc1cc(OC)c2c3c1C(=O)c1c(OC)cc(C)c4c(OC)cc(c-3c14)C(C)(C)C2=O
inactive: S. cerevisiae deletion strains, locus YAL013W, strain DEP1, active compounds read low 1.02 | S. cerevisiae deletion strains, locus YBR021W, strain FUR4, active compounds read low 0.993 | S. cerevisiae deletion strains, locus YBR229C, strain ROT2, active compounds read low 1.02 | S. cerevisiae deletion strains, locus YCL029C, strain bik1, active compounds read low 0.993 | S. cerevisiae deletion strains, locus YDL035C, strain GPR1, active compounds read low 0.99 | S. cerevisiae deletion strains, locus YDL074C, strain BRE1, active compounds read low 0.991 | S. cerevisiae deletion strains, locus YDL101C, strain DUN1, active compounds read low 1.01 | S. cerevisiae deletion strains, locus YDL134C, strain PPH21, active compounds read low 1 | S. cerevisiae deletion strains, locus YDL185W, strain tfp1, active compounds read low 0.991 | S. cerevisiae deletion strains, locus YDL192W, strain arf1, active compounds read low 0.988 | S. cerevisiae deletion strains, locus YDR101C, strain arx1, active compounds read low 0.971 | S. cerevisiae deletion strains, locus YDR150W, strain NUM1, active compounds read low 1.01 | S. cerevisiae deletion strains, locus YDR162C, strain NBP2, active compounds read low 1.03 | S. cerevisiae deletion strains, locus YDR318W, strain mcm21, active compounds read low 0.98 | S. cerevisiae deletion strains, locus YDR388W, active compounds read low 0.989 | S. cerevisiae deletion strains, locus YDR502C, strain sam2, active compounds read low 0.981 | S. cerevisiae deletion strains, locus YEL061C, strain CIN8, active compounds read low 1.01 | S. cerevisiae deletion strains, locus YER110C, active compounds read low 0.988 | S. cerevisiae deletion strains, locus YER155C, strain BEM2, active compounds read low 1.01 | S. cerevisiae deletion strains, locus YER167W, strain BCK2, active compounds read low 0.987 | S. cerevisiae deletion strains, locus YGL078C, strain dbp3, active compounds read low 1 | S. cerevisiae deletion strains, locus YGL086W, strain mad1, active compounds read low 0.968 | S. cerevisiae deletion strains, locus YGL248W, strain PDE1, active compounds read low 1.01 | S. cerevisiae deletion strains, locus YGR078C, strain PAC10, active compounds read low 1.01 | S. cerevisiae deletion strains, locus YGR135W, strain pre9, active compounds read low 0.983 | S. cerevisiae deletion strains, locus YGR229C, strain SMI1, active compounds read low 0.997 | S. cerevisiae deletion strains, locus YGR252W, strain gcn5, active compounds read low 0.896 | S. cerevisiae deletion strains, locus YHR030C, strain SLT2, active compounds read low 1.01 | S. cerevisiae deletion strains, locus YHR079C, strain IRE1 (second series), active compounds read low 0.977 | S. cerevisiae deletion strains, locus YHR094C, strain hxt1, active compounds read low 0.985 | S. cerevisiae deletion strains, locus YHR129C, strain ARP1, active compounds read low 1.01 | S. cerevisiae deletion strains, locus YHR200W, strain rpn10, active compounds read low 0.989 | S. cerevisiae deletion strains, locus YIL066C, strain RNR3, active compounds read low 0.999 | S. cerevisiae deletion strains, locus YIL073C, strain SPO22, active compounds read low 0.924 | S. cerevisiae deletion strains, locus YIL125W, strain kgd1, active compounds read low 0.994 | S. cerevisiae deletion strains, locus YIR030C, strain dcg1, active compounds read low 0.979 | S. cerevisiae deletion strains, locus YJL095W, strain BCK1, active compounds read low 1.01 | S. cerevisiae deletion strains, locus YJL134W, strain LCB3, active compounds read low 1 | S. cerevisiae deletion strains, locus YJL168C, strain set2, active compounds read low 0.987 | S. cerevisiae deletion strains, locus YJL187C, strain SWE1 (second series), active compounds read low 1.01 | S. cerevisiae deletion strains, locus YJR043C, strain POL32, active compounds read low 0.993 | S. cerevisiae deletion strains, locus YJR075W, strain HOC1, active compounds read low 0.988 | S. cerevisiae deletion strains, locus YKL009W, strain mrt4, active compounds read low 0.979 | S. cerevisiae deletion strains, locus YKL068W, active compounds read low 0.992 | S. cerevisiae deletion strains, locus YKL085W, strain MDH1 (second series), active compounds read low 0.99 | S. cerevisiae deletion strains, locus YKL085W, strain MDH1, active compounds read low 0.99 | S. cerevisiae deletion strains, locus YKL190W, strain CNB1, active compounds read low 1 | S. cerevisiae deletion strains, locus YKR001C, strain vps1, active compounds read low 0.973 | S. cerevisiae deletion strains, locus YLR039C, strain RIC1, active compounds read low 1.01 | S. cerevisiae deletion strains, locus YLR058C, strain SHM2, active compounds read low 1.01 | S. cerevisiae deletion strains, locus YLR102C, strain apc9, active compounds read low 0.981 | S. cerevisiae deletion strains, locus YLR262C, strain YPT6, active compounds read low 0.995 | S. cerevisiae deletion strains, locus YLR268W, strain sec22, active compounds read low 0.973 | S. cerevisiae deletion strains, locus YLR330W, strain CHS5, active compounds read low 1.02 | S. cerevisiae deletion strains, locus YLR342W, strain FKS1 (second series), active compounds read low 0.967 | S. cerevisiae deletion strains, locus YLR371W, strain rom2, active compounds read low 0.99 | S. cerevisiae deletion strains, locus YLR418C, strain cdc73, active compounds read low 0.947 | S. cerevisiae deletion strains, locus YML016C, strain PPZ1, active compounds read low 1.01 | S. cerevisiae deletion strains, locus YML032C, strain rad52, active compounds read low 0.973 | S. cerevisiae deletion strains, locus YML124C, strain tub3, active compounds read low 0.985 | S. cerevisiae deletion strains, locus YMR078C, strain ctf18, active compounds read low 0.99 | S. cerevisiae deletion strains, locus YMR223W, strain ubp8, active compounds read low 0.969 | S. cerevisiae deletion strains, locus YMR263W, strain SAP30, active compounds read low 1.02 | S. cerevisiae deletion strains, locus YMR307W, strain GAS1, active compounds read low 0.977 | S. cerevisiae deletion strains, locus YNL067W, strain RPL9B, active compounds read low 1.01 | S. cerevisiae deletion strains, locus YNL128W, strain TEP1, active compounds read low 1.02 | S. cerevisiae deletion strains, locus YNL153C, strain GIM3, active compounds read low 1.02 | S. cerevisiae deletion strains, locus YNL233W, strain BNI4, active compounds read low 1.01 | S. cerevisiae deletion strains, locus YNL250W, strain rad50, active compounds read low 0.989 | S. cerevisiae deletion strains, locus YNL271C, strain bni1, active compounds read low 0.994 | S. cerevisiae deletion strains, locus YNL298W, strain CLA4, active compounds read low 0.99 | S. cerevisiae deletion strains, locus YNL307C, strain MCK1, active compounds read low 0.95 | S. cerevisiae deletion strains, locus YNL322C, strain KRE1, active compounds read low 1.01 | S. cerevisiae deletion strains, locus YNR052C, strain pop2, active compounds read low 0.985 | S. cerevisiae deletion strains, locus YOL006C, strain TOP1, active compounds read low 0.991 | S. cerevisiae deletion strains, locus YOL012C, strain htz1 1.08 | S. cerevisiae deletion strains, locus YOL147C, strain pex11, active compounds read low 0.994 | S. cerevisiae deletion strains, locus YOR061W, strain CKA2, active compounds read low 1 | S. cerevisiae deletion strains, locus YOR069W, strain VPS5, active compounds read low 1 | S. cerevisiae deletion strains, locus YOR136W, strain idh2, active compounds read low 0.987 | S. cerevisiae deletion strains, locus YOR144C, strain elg1, active compounds read low 0.991 | S. cerevisiae deletion strains, locus YOR184W, strain ser1, active compounds read low 0.952 | S. cerevisiae deletion strains, locus YOR316C, strain cot1, active compounds read low 0.981 | S. cerevisiae deletion strains, locus YPL055C, strain LGE1, active compounds read low 1.01 | S. cerevisiae deletion strains, locus YPL241C, strain CIN2, active compounds read low 1.01 | S. cerevisiae deletion strains, locus YPR119W, strain clb2, active compounds read low 0.988 | S. cerevisiae deletion strains, locus YPR141C, strain kar3, active compounds read low 0.986 | S. cerevisiae deletion strains, locus YPR163C, strain tif3, active compounds read low 0.989 | S. cerevisiae deletion strains, locus YPR167C, strain met16, active compounds read low 0.981 | S. cerevisiae deletion strains, strain wtn01, active compounds read low 0.95 | S. cerevisiae strains, strain wild type, active compounds read low 1
